# Measured values: PubChem BioAssay (Tox21)
# Values joined by “and” are separate entries in the source; they are usually repeats but may differ in a detail not shown here. Equal values may be shown once. Records with an inconclusive call do not appear. A call without a number means that no potency is given here. Some compounds were tested as several samples or in several runs, with calls that do not always agree. Active and inactive are the calls of the source. Calls follow the shape of the dose curve; as a rule, active = well fitted curve in the direction sought with a large enough effect in the repeat runs; inconclusive = weak or mixed curves; inactive = no such curve, though single readings can be large; an effect the other way counts as inactive or inconclusive.
# Tests used:
# [1] = qHTS RealTime-Glo MT Cell Viability Assay in HEK293 cells - 16 hour (AID 1224872); also: nearly all actives have a fitted effect of over 50% in size; also: potency is read from the fitted curve at half-maximal effect
# In short: (§1)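 Assay medium contained NanoLuc luciferase plus cell-permeant prosubstrate, added with HEK293 cells at 600 cells/well. After 5 h at 37 C/5% CO2 compounds were added; plates stayed at 37 C for 40 h with serial luminescence reads.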
# [2] = qHTS RealTime-Glo MT Cell Viability Assay in HepG2 cells - 8 hour (AID 1224873); also: nearly all actives have a fitted effect of over 55% in size; also: potency is read from the fitted curve at half-maximal effect
# In short: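 Real-time viability: cells seeded at 600 per well together with NanoLuc and cell-permeant prosubstrate, compounds added after 5 h incubation. Luminescence tracked at 0, 8, 16, 24, 32 and 40 h of exposure.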
# [3] = qHTS RealTime-Glo MT Cell Viability Assay in HEK293 cells - 40 hour (AID 1224874); conditions: RealTime-Glo luminescence; max response: stronger effect = lower value; also: nearly all actives have a fitted effect of over 50% in size; also: potency is read from the fitted curve at half-maximal effect
# In short: (§2)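 600 HEK293 cells per well, dispensed already mixed with RealTime-Glo MT reagents. Compound dosing came 5 h later. The same wells were read for luminescence at 0, 8, 16, 24, 32 and 40 h of exposure at 37 C.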
# [4] = qHTS RealTime-Glo MT Cell Viability Assay in HepG2 cells - 32 hour (AID 1224877); also: nearly all actives have a fitted effect of over 55% in size; also: potency is read from the fitted curve at half-maximal effect
# In short: (§3)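 qHTS, HepG2, 600 cells/well, RealTime-Glo (NanoLuc + prosubstrate) added with cells; 5 h preincubation; DMSO compound addition; 37 C; luminescence at 0/8/16/24/32/40 h.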
# [5] = A CellTox Green Cytotoxicity Assay to monitor cytotoxicity in HepG2 cells - 24 hour (AID 1224878); also: nearly all actives have a fitted effect of over 45% in size; also: potency is read from the fitted curve at half-maximal effect
# In short: (§4)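 First, HepG2 cells (600/well) mixed with reagent were plated; second, after 5 h at 37 C they received compounds via pintool; third, fluorescence was measured at 0 h through 40 h at 8 h intervals.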
# [6] = A CellTox Green Cytotoxicity Assay to monitor cytotoxicity in HepG2 cells - 40 hour (AID 1224879); also: nearly all actives have a fitted effect of over 40% in size; also: potency is read from the fitted curve at half-maximal effect
# In short: as §4
# [7] = qHTS RealTime-Glo MT Cell Viability Assay in HEK293 cells - 0 hour (AID 1224880); also: top concentration of the series differs between compounds; nearly all actives have a fitted effect of over 45% in size
# In short: as §2
# [8] = A CellTox Green Cytotoxicity Assay to monitor cytotoxicity in HEK293 cells - 32 hour (AID 1224881); also: nearly all actives have a fitted effect of over 40% in size; also: potency is read from the fitted curve at half-maximal effect
# In short: (§5)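 Dead-cell fluorescence measured kinetically: asymmetric cyanine dye, HEK293, 600 cells/well, 5 h settle, 23 nL cpd/DMSO, 37 C, reads 0–40 h every 8 h.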
# [9] = A CellTox Green Cytotoxicity Assay to monitor cytotoxicity in HepG2 cells - 0 hour (AID 1224882); also: nearly all actives have a fitted effect of over 35% in size
# In short: as §4
# [10] = A CellTox Green Cytotoxicity Assay to monitor cytotoxicity in HEK293 cells - 8 hour (AID 1224884); also: nearly all actives have a fitted effect of over 35% in size; also: potency is read from the fitted curve at half-maximal effect
# In short: as §5
# [11] = qHTS RealTime-Glo MT Cell Viability Assay in HepG2 cells - 16 hour (AID 1224885); also: nearly all actives have a fitted effect of over 50% in size; also: potency is read from the fitted curve at half-maximal effect
# In short: as §3
# [12] = qHTS RealTime-Glo MT Cell Viability Assay in HEK293 cells - 24 hour (AID 1224886); also: nearly all actives have a fitted effect of over 50% in size; also: potency is read from the fitted curve at half-maximal effect
# In short: as §1
# [13] = qHTS RealTime-Glo MT Cell Viability Assay in HEK293 cells - 8 hour (AID 1224887); also: nearly all actives have a fitted effect of over 50% in size; also: potency is read from the fitted curve at half-maximal effect
# In short: as §2
# [14] = A CellTox Green Cytotoxicity Assay to monitor cytotoxicity in HEK293 cells - 16 hour (AID 1224888); also: nearly all actives have a fitted effect of over 35% in size; also: potency is read from the fitted curve at half-maximal effect
# In short: as §5
# [15] = A CellTox Green Cytotoxicity Assay to monitor cytotoxicity in HepG2 cells - 8 hour (AID 1224890); also: nearly all actives have a fitted effect of over 45% in size; also: potency is read from the fitted curve at half-maximal effect
# In short: as §4
# [16] = qHTS assay to identify small molecule antagonists of the estrogen receptor alpha (ER-alpha) signaling pathway using the BG1 cell line in the presence of 0.1 nM 17-beta-estradiol - cell viability counter screen (AID 1259241); also: nearly all actives have a fitted effect of over 40% in size
# In short: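 VM7Luc4E2, 4,000 cells/well, phenol red-free medium + 10% charcoal-stripped FBS; 24 hr plating; cpd + 0.1 nM E2 final, 22 hr 37C/5% CO2; CellTiter-Fluor 30 min, fluorescence.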
# [17] = A CellTox Green Cytotoxicity Assay to monitor cytotoxicity in HEK293 cells - 24 hour (AID 1224875); also: nearly all actives have a fitted effect of over 45% in size; also: potency is read from the fitted curve at half-maximal effect
# In short: as §5
# [18] = A CellTox Green Cytotoxicity Assay to monitor cytotoxicity in HepG2 cells - 32 hour (AID 1224883); also: nearly all actives have a fitted effect of over 50% in size; also: potency is read from the fitted curve at half-maximal effect
# In short: as §4
# [19] = qHTS RealTime-Glo MT Cell Viability Assay in HepG2 cells - 0 hour (AID 1224889); also: nearly all actives have a fitted effect of over 50% in size
# In short: as §3
# [20] = A CellTox Green Cytotoxicity Assay to monitor cytotoxicity in HepG2 cells - 16 hour (AID 1224876); also: nearly all actives have a fitted effect of over 45% in size
# In short: as §4
smiles,measurement,setting,value
CCCCCCc1ccc(O)cc1O,Potency,[1],19.6 µM (active) and 11 µM (active)
same,Potency,[2],inactive
same,Potency,[3],19.6 µM (active) and 12.3 µM (active)
same,Potency,[4],inactive
same,Potency,[5],49.1 µM (active) and 38.9 µM (active) and 21.3 µM (active)
same,Potency,[6],49.1 µM (active) and 38.9 µM (active) and 19 µM (active)
same,Potency,[7],inactive
same,Potency,[8],49.1 µM (active) and 49 µM (active) and inactive
same,Potency,[9],inactive
same,Potency,[10],inactive
same,Potency,[11],inactive
same,Potency,[12],19.6 µM (active) and 11 µM (active)
same,Potency,[13],15.5 µM (active) and 9.77 µM (active)
same,Potency,[14],inactive
same,Potency,[15],inactive and 49 µM (active)
same,Potency,[16],inactive
CCN(Cc1c(F)cccc1Cl)c1c([N+](=O)[O-])cc(C(F)(F)F)cc1[N+](=O)[O-],Potency,[1],27.5 µM (active)
same,Potency,[3],54.9 µM (active)
same,Potency,[17],inactive
same,Potency,[4],inactive
same,Potency,[5],inactive
same,Potency,[6],inactive
same,Potency,[7],inactive
same,Potency,[8],inactive
same,Potency,[9],inactive
same,Potency,[18],inactive
same,Potency,[10],inactive
same,Potency,[11],inactive
same,Potency,[12],43.6 µM (active)
same,Potency,[14],inactive
same,Potency,[15],inactive
same,Potency,[16],inactive
CC/C(=C(\c1ccccc1)c1ccc(OCCN(C)C)cc1)c1ccccc1,Potency,[1],34.6 µM (active) [middle of 5 runs]
same,Potency,[2],54.9 µM (active) and 19.7 µM (active) and 43.6 µM (active)
same,Potency,[3],22.1 µM (active) [middle of 5 runs]
same,Potency,[17],35 µM (active) [middle of 5 runs]
same,Potency,[4],30.9 µM (active) [middle of 4 runs]
same,Potency,[5],48.9 µM (active) [middle of 5 runs]
same,Potency,[6],43.6 µM (active) [middle of 5 runs]
same,Potency,[8],35 µM (active) [middle of 5 runs]
same,Potency,[9],inactive
same,Potency,[18],43.6 µM (active) [middle of 5 runs]
same,Potency,[10],44 µM (active) [middle of 5 runs]
same,Potency,[11],43.6 µM (active) [middle of 5 runs]
same,Potency,[12],24.5 µM (active) [middle of 5 runs]
same,Potency,[13],39.2 µM (active) [middle of 4 runs]
same,Potency,[14],39.2 µM (active) [middle of 5 runs]
same,Potency,[15],55.3 µM (active) and 54.9 µM (active) and 49 µM (active)
CCN(CC)C(=O)c1cccc(C)c1,Potency,[1],inactive
same,Potency,[2],inactive
same,max response,[3],-1.16% (inactive) and -0.892% (inactive) and 2.65% (inactive)
same,Potency,[17],inactive
same,Potency,[4],inactive
same,Potency,[5],inactive
same,Potency,[6],inactive
same,Potency,[7],inactive
same,Potency,[8],inactive
same,Potency,[9],inactive
same,Potency,[10],inactive
same,Potency,[11],inactive
same,Potency,[12],inactive
same,Potency,[13],inactive
same,Potency,[14],inactive
same,Potency,[15],inactive
same,Potency,[16],inactive
COc1ccc2c(c1)c(CC(=O)O)c(C)n2C(=O)c1ccc(Cl)cc1,Potency,[1],inactive
same,Potency,[2],inactive
same,max response,[3],-7.62% (inactive) and 0.0637% (inactive)
same,Potency,[17],inactive
same,Potency,[4],inactive
same,Potency,[5],inactive
same,Potency,[6],inactive
same,Potency,[7],inactive
same,Potency,[8],inactive
same,Potency,[9],inactive
same,Potency,[10],inactive
same,Potency,[11],inactive
same,Potency,[12],inactive
same,Potency,[13],inactive
same,Potency,[14],inactive
same,Potency,[19],inactive
same,Potency,[15],inactive
same,Potency,[16],inactive
NC(CO)(CO)CO,Potency,[1],inactive
same,Potency,[2],inactive
same,Potency,[17],inactive
same,Potency,[20],inactive
same,Potency,[4],inactive
same,Potency,[5],inactive
same,Potency,[6],inactive
same,Potency,[7],inactive
same,Potency,[8],inactive
same,Potency,[9],inactive
same,Potency,[18],inactive
same,Potency,[10],inactive
same,Potency,[11],inactive
same,Potency,[12],inactive
same,Potency,[13],inactive
same,Potency,[14],inactive
same,Potency,[19],inactive
same,Potency,[15],inactive
same,Potency,[16],inactive
